Assay outcomes as filed in PubChem.
Hits are enriched below; roughly 2.7% of the tested compounds scored in any of these assays.
KKLEB tox = reduces viability of KKLEB cystic fibrosis airway cells. KKLEB CF airway cells viability, ATPlite luminescence, overnight; active compounds read low; cells stimulated with P. aeruginosa culture filtrate. activity change (cytotoxicity), % at 5 µM. hit rate 0.36% among 360,000;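 active = corrected activity change at or below -50% at 5 µM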
CF NFkB block = inhibitors of cystic fibrosis induced NF-kB; KKLEB NF-kB-GFP reporter, PAF-induced, GFP fluorescence overnight; inhibition, % at 5 µM; hit rate 0.86% among 360,000;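 active = at least 50% inhibition at 5 µM, scaled per plate between neutral and stimulator controls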;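 also: PAF is a Pseudomonas aeruginosa culture filtrate used as stimulus; plate controls were PAF-stimulated DMSO wells for no effect and unstimulated DMSO wells for full effect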
Peg3 promoter = reduces Peg3 promoter-driven luciferase expression in HeLa. inhibition, % at 20 µM. AID 588405. HeLa PEG-Prom luciferase reporter, luminescence, overnight. hit rate 1.7% among 360,000;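 active = inhibition of at least 50% at 20 µM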
HIF-2a inh = HIF-2a inhibition. AID 624352. inhibition, % at 18.8 µM. hit rate 0.72% among 360,000. 786-0 RCC cells HIF-2a reporter, luciferase luminescence, overnight;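 active = inhibition of the luminescence signal of 40% or more relative to plate controls, in a single-dose primary screen at 18.75 µM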
MITF TRPM1 inh = inhibitors of MITF-driven TRPM1 promoter in melanoma cells; AID 488899; inhibition, % at 12.5 µM; hit rate 0.83% among 330,000; SK-MEL-5 TRPM1 promoter luciferase, 24 h;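 active = mean inhibition across replicates of 60% or more, whatever share of single replicates reaches that level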
Shn3 3UTR inh = Schnurri-3 reporter inhibition in Clone20 osteoblasts; Clone20 osteoblast Shn3 3'UTR firefly luciferase, 24 h; inhibition, % at 12.5 µM; hit rate 0.52% among 360,000; AID 588674;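 active = mean inhibition of at least 75% with every replicate also reaching 75%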;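 also: 0% = median of neutral control wells and 100% = pilot-screen positive control compound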
HIF-2a conf = HIF-2a inhibition, single concentration confirmation; shares compounds with HIF-2a inh; 786-0 RCC cells, HIF-2a luciferase reporter luminescence, overnight; inhibition, % at 18.8 µM; hit rate 56% among 1,800;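 active = mean inhibition across four replicates of at least 40 percent at the single tested concentration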
HIF-1a counter = inhibits HIF-1a reporter, a counter-screen for HIF-2a inhibitors | inhibition, % at 18.8 µM | MiaPaCa-2 HIF-1a luciferase reporter, desferoxamine, overnight | AID 651589 | shares compounds with HIF-2a inh | hit rate 72% among 1,800;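 active = mean inhibition of the reporter signal across four replicates at the single tested dose of 50% or more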
* = called active by the depositor.

FC(F)(F)c1ccccc1Cc1c(-c2ccco2)nc2ccc(Cl)cn12 was read as KKLEB tox -18, CF NFkB block 27, Peg3 promoter 10, HIF-2a inh 37*, Shn3 3UTR inh -8, HIF-2a conf 1 and HIF-1a counter 64*.
Screening CN(CCO)c1cc(Sc2nc3ccccc3s2)c2nonc2c1[N+](=O)[O-] returned KKLEB tox -4, CF NFkB block 18, Peg3 promoter 104*, HIF-2a inh 86*, MITF TRPM1 inh 91*, Shn3 3UTR inh 87*, HIF-2a conf 89* and HIF-1a counter 73*.
Screening CC(C)(C)c1ccc(C(=O)O/N=C(\N)c2ccccc2)cc1 returned KKLEB tox -12, CF NFkB block 3, Peg3 promoter 104*, HIF-2a inh 72*, MITF TRPM1 inh 69*, Shn3 3UTR inh 70, HIF-2a conf 87* and HIF-1a counter 87*.
For Cc1ccc(-n2nc3c(N4CCC(C(=O)NCc5ccccc5C)CC4)nnc(C)c3c2C)cc1 the results were KKLEB tox -15, CF NFkB block 28, Peg3 promoter 89*, HIF-2a inh 85*, MITF TRPM1 inh 94*, Shn3 3UTR inh 32, HIF-2a conf 21 and HIF-1a counter 62*.
For COc1ccc([C@H]2C[C@H](O)[C@@H](n3cc(-c4ccc(F)cc4)nn3)CN2Cc2cccs2)cc1 the results were KKLEB tox -27, CF NFkB block 39, Peg3 promoter 69*, HIF-2a inh 77*, Shn3 3UTR inh 43, HIF-2a conf 30 and HIF-1a counter 104*.
`CC(C)(C)C(O)C(Cc1ccccc1Cl)n1cncn1` (centres undefined) gave KKLEB tox 7, CF NFkB block -12, Peg3 promoter -7, HIF-2a inh 14, MITF TRPM1 inh -7 and Shn3 3UTR inh -12.
For O=C(Nc1ccc(Br)c(C(F)(F)F)c1)c1ccccc1 the results were KKLEB tox 12, CF NFkB block -7, Peg3 promoter -183, HIF-2a inh -212, MITF TRPM1 inh -20 and Shn3 3UTR inh 14.
`CCOC(=O)CCc1ccc(NC(=O)/C=C/c2ccc([N+](=O)[O-])o2)cc1` gave KKLEB tox -12, CF NFkB block 36, Peg3 promoter 14, HIF-2a inh 91*, MITF TRPM1 inh inconclusive, Shn3 3UTR inh 9, HIF-2a conf 54* and HIF-1a counter 107*.
Screening COC(=O)Cc1ccc(NC(=O)c2ccc(C(C)(C)C)cc2)cc1 returned KKLEB tox -8, CF NFkB block 5, Peg3 promoter -44, HIF-2a inh 90*, MITF TRPM1 inh 59, Shn3 3UTR inh 73, HIF-2a conf 94* and HIF-1a counter 40.
Screening COCCNC(=O)c1ccccc1NC(=O)c1ccccc1SC returned KKLEB tox 8, CF NFkB block -15, Peg3 promoter 17, HIF-2a inh 19, MITF TRPM1 inh 0 and Shn3 3UTR inh 0.
Cc1ccc(C(=O)C(C)OC(=O)c2nc(Cl)ccc2Cl)cc1 (centres undefined) was read as KKLEB tox -5, CF NFkB block 1, Peg3 promoter 5, HIF-2a inh 6, MITF TRPM1 inh -4 and Shn3 3UTR inh 4.
CC1CN(C(=O)COC(=O)/C=C/c2cccc([N+](=O)[O-])c2)CC(C)O1 (centres undefined) was read as KKLEB tox 2, CF NFkB block -8, Peg3 promoter 39, HIF-2a inh 13, MITF TRPM1 inh 6 and Shn3 3UTR inh 6.
Screening O=c1c(Cl)c(Cl)cnn1Cc1nnc(-c2ccc(Cl)cc2)o1 returned KKLEB tox -82*, CF NFkB block 80*, Peg3 promoter 107*, HIF-2a inh 94*, MITF TRPM1 inh 87*, Shn3 3UTR inh 65, HIF-2a conf -74 and HIF-1a counter 105*.
For CCN(C[C@H]1N[C@@](C)(C(=O)OC)[C@H]2C(=O)N(C)C(=O)[C@@H]12)C(=O)Nc1ccc(C(F)(F)F)cc1 the results were KKLEB tox 1, CF NFkB block 22, Peg3 promoter -4, HIF-2a inh -5, MITF TRPM1 inh -9 and Shn3 3UTR inh 57.
For COc1ccc(-c2oc3ncn(CCN4CCOCC4)c(=N)c3c2-c2ccc(OC)cc2)cc1 the results were KKLEB tox -24, CF NFkB block 14, Peg3 promoter 39, HIF-2a inh 45*, MITF TRPM1 inh -6, Shn3 3UTR inh 19, HIF-2a conf 12 and HIF-1a counter 86*.
Screening CCOC(=O)CNC(=O)CCc1nnc2ccc(N3CCC(C)CC3)nn12 returned KKLEB tox 10, CF NFkB block -7, Peg3 promoter -9, HIF-2a inh 7, MITF TRPM1 inh -3 and Shn3 3UTR inh -4.
Screening Cc1cnc(C(=O)OCC(=O)N2c3ccccc3NC(=O)C2(C)C)cn1 returned KKLEB tox -1, CF NFkB block -7, Peg3 promoter 7, HIF-2a inh 18, MITF TRPM1 inh -3 and Shn3 3UTR inh -12.
O=C(O)C(=Cc1ccccc1[N+](=O)[O-])c1ccc2c(c1)OCO2 was read as KKLEB tox -8, CF NFkB block 7, Peg3 promoter -51, HIF-2a inh -49 and Shn3 3UTR inh -21.
For COc1ccc(/C=C2\SC(=O)N(CCNC(=O)Cn3[nH]c(=O)c4ccccc4c3=O)C2=O)cc1 the results were KKLEB tox -11, CF NFkB block 10, Peg3 promoter 12, HIF-2a inh 45*, MITF TRPM1 inh 8, Shn3 3UTR inh 23, HIF-2a conf 77* and HIF-1a counter 12.
`CCC(C)NC(=O)CCc1c(C)nc2c(c(C)nn2-c2ccccc2)c1C` (centres undefined) gave KKLEB tox 5, CF NFkB block -8, Peg3 promoter 16, HIF-2a inh 14, MITF TRPM1 inh 5 and Shn3 3UTR inh 24.
CC(=O)Nc1ccc(SCC(=O)c2cc(C)n(Cc3cccs3)c2C)cc1 was read as KKLEB tox -56*, CF NFkB block 13, Peg3 promoter 46, HIF-2a inh 71*, MITF TRPM1 inh 5, Shn3 3UTR inh 14, HIF-2a conf 82* and HIF-1a counter 89*.
`Cc1ccc(NC(=O)CN2C(=O)N/C(=C/c3ccc(C)o3)C2=O)cc1` gave KKLEB tox -5, CF NFkB block 9, Peg3 promoter -4, HIF-2a inh -3, MITF TRPM1 inh -11 and Shn3 3UTR inh 14.
Screening COC(=O)c1cccc(-c2noc(-c3ccccc3F)n2)c1 returned KKLEB tox -3, CF NFkB block -13, Peg3 promoter -291, HIF-2a inh 52*, MITF TRPM1 inh -15, Shn3 3UTR inh -29, HIF-2a conf 65* and HIF-1a counter -107.
`COc1ccc(-n2nc3c(N4CCC(C(=O)NCCc5ccco5)CC4)nnc(C)c3c2C)cc1` gave KKLEB tox 2, CF NFkB block 0, Peg3 promoter 10, HIF-2a inh 7, MITF TRPM1 inh 38 and Shn3 3UTR inh 9.
